Experimental data from PubChem BioAssay AID1285 (Columbia University Molecular Screening Center, 2008).
About 1,600 (0.84%) of roughly 190,000 compounds were called active. The sample holds actives, similar compounds and a random draw of the others, so the mix is not that of the screen. A number with no mark means an inactive call.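 Rule for the calls: active = inhibition above a set limit, derived from the sample mean plus 3 SD (cut at about 45% in these data); inconclusive = one replicate passes the limit while the other fails; inactive = the rest.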

Experiment: inhibitors of APP translation via 5'UTR reporter, primary screen, APP 5'UTR luciferase, SH-SY5Y cells (AID 1285)
Conditions: SH-SY5Y APP 5'UTR-luciferase reporter, luminescence; at 2 µM; stronger effect = higher value

Row | SMILES | inhibition
1 | Oc1c(CN2CCN(c3ccc(F)cc3)CC2)cc(Cl)c2cccnc12 | 8.7%
2 | S=c1[nH]nc(-c2cccnc2)n1/N=C/C(Cl)=C\c1ccccc1 | -36.5%
3 | COc1ccc(C2CC(=O)Nc3cc(C)c(C)cc32)c(OC)c1OC (configuration not stated) | -0.3%
4 | Cc1nc(-c2ccc(Cl)cc2)sc1C(=O)CBr | 5.2%
5 | N#C/C(C(=O)N1CCOCC1)=C1/SC(Cc2ccc(F)cc2)C(=O)N1c1ccccc1 (configuration not stated) | 56.6% (active)
6 | COc1ccc(Cc2nnc(N/N=C/c3ccccc3O)[nH]c2=O)cc1OC | 85.9% (active)
7 | CCn1c(CNC(=O)c2ccc(OC)c(OC)c2)nnc1SCC(=O)Nc1ccccc1 | 45.9% (active)
8 | CCOc1ccc(C2C(C(=O)NC)=C(C)Nc3nc4ccccc4n32)cc1OC (configuration not stated) | 11.5%
9 | O=C(NNc1ccccn1)c1ccc(Cl)nc1 | 9.8%
10 | COC(=O)c1c(C)oc2ccc(N(C(=O)Oc3ccccc3)S(=O)(=O)c3ccccc3)cc12 | 0.2%
11 | O=C(NC(=S)Nc1ccc2oc(=O)ccc2c1)c1ccc(-c2cccc(Cl)c2Cl)o1 | 2.2%
12 | O=S1(=O)CCC(NC(=S)SCc2ccccc2Br)C1 (configuration not stated) | 0.3%
13 | C=CCOC(=O)C1=C(C)NC(SCC(=O)OCC)=C(C#N)C1c1ccc(C)cc1 (configuration not stated) | -6.5%
14 | COc1ccc(O)c(C(=O)c2cnc3c(c2)c(-c2ccc(F)cc2)c(C#N)c(=O)n3C)c1 | -3.8%
15 | CCc1ccc(CNC(=O)C2CC(=O)N(CCc3ccc(C)cc3)C2)cc1 (configuration not stated) | 50.9% (active)
16 | CCOC(=O)c1c(NC(=O)C2CC=CCC2C(=O)O)sc(C)c1CC (configuration not stated) | -12.9%
17 | Cc1cc(/C=N/NC(N)=O)c(C)n1C1CCCCC1 | -4.6%
18 | O=C1c2cccc3c([N+](=O)[O-])ccc(c23)C(=O)N1CC1CCCO1 (configuration not stated) | 53% (active)
19 | COCc1c(C(=O)N/N=C/C2CC=CCC2)nnn1-c1nonc1N (configuration not stated) | 6.9%
20 | COc1cc(OC)cc(C(=O)OCC(=O)Nc2sccc2C(N)=O)c1 | 11.2%
21 | C=CCN1C2CCCC1CC(NC(=S)Nc1cccc(OC)c1)C2 (configuration not stated) | -2.4%

Row | SMILES | inhibition
22 | CC(=O)N1c2ccccc2N(Cc2ccc([N+](=O)[O-])cc2)C(=O)C1(C)C | -12.9%
23 | CCOC(=O)c1cnc(-n2nc(C)cc2C)nc1Nc1cccc(C(C)=O)c1 | -11.9%
24 | Cc1ccsc1C(=O)N/N=C/c1ccc([N+](=O)[O-])cc1 | -37.2%
25 | C=CCn1c(SCC(=O)Nc2nc3ccccc3s2)nnc1-c1ccccc1O | 0.7%
26 | COc1ccccc1C1C2=C(COC2=O)Nc2cc3c(cc21)OCO3 (configuration not stated) | 94.5% (active)
27 | Cc1cc(N2CCN(C)CC2)nc2ccc(NC(=S)N3CCOCC3)cc12 | -5.6%
28 | COc1ccc(NC(=S)Nc2ccccc2Cl)cn1 | -6.6%
29 | COc1ccc(C)c(Cn2c(-c3nonc3N)nc3ccccc32)c1 | 90.7% (active)
30 | COc1ccc(NC(=O)CCNS(=O)(=O)c2ccc3c(c2)c(=O)n(C)c(=O)n3C)cc1OC | 17.6%
31 | Cc1ccc(S(=O)(=O)N(C)c2ccc(OCC(=O)NC3=NCCS3)cc2)cc1 | -2.9%
32 | Nc1ccc(Oc2ccc(Cl)cc2)cc1 | 11.4%
33 | CCC(C)(C)c1ccc(Oc2ccc(NC(=O)COC(=O)C3=COCCO3)cc2)cc1 | 45.6% (active)
34 | O=C(COC(=O)c1cnc(Cl)c(Cl)c1)NCc1ccco1 | 6.8%
35 | CCCOC(=O)c1[nH]c2c(c1C)C(=O)CC(c1cc(OC)c(OC)c(OC)c1)C2 (configuration not stated) | -2.1%
36 | COc1ccc(Nc2cc(C)nc(-n3nc(C)cc3C)n2)cc1 | 92.8% (active)
37 | CSc1nc(C)cc(SC(C(C)=O)C(=O)Nc2ccccc2)n1 (configuration not stated) | -17.5%
38 | C[N+]1(CC(O)COc2ccccc2)CCN(C(=O)c2ccc([N+](=O)[O-])cc2)CC1 (configuration not stated) | 0.3%
39 | CC(C)N1CCC(=NNc2ccc([N+](=O)[O-])cc2S(=O)(=O)N2CCOCC2)CC1 | 16.2%
40 | Cc1ccc(-n2[nH]c(C)c(/C=N/NC(=O)c3cccc([N+](=O)[O-])c3)c2=O)cc1C | -33.1%
41 | Cc1cc(C)c2c3c(sc2n1)C(c1ccccc1)C(C#N)=C(N)O3 (configuration not stated) | 7.5%
42 | CCOC(=O)C(NC(=O)CC(C)C)(Nc1sc2c(c1C(N)=O)CCCC2)C(F)(F)F (configuration not stated) | 5.1%

Row | SMILES | inhibition
43 | COc1ccc(NC(=O)c2nc(-n3nc(C)cc3C)ccc2Cl)cc1Cl | 21.2%
44 | CCOC(=O)c1cnc(-n2nc(C)cc2C)nc1NNc1cc(C)nc(-c2ccccc2)n1 | 72.1% (active)
45 | Cc1nc([N+](=O)[O-])c(NCCCO)n1Cc1ccccc1 | 6.3%
46 | CC1(C)CC(=O)C(N=Nc2ccc(S(=O)(=O)N3CCCCCC3)cc2)=C(O)C1 | 9.4%
47 | CCOc1ccc(N2CC(C(=O)NCCN3C(=O)S/C(=C\c4cccnc4)C3=O)CC2=O)cc1 (configuration not stated) | -6%
48 | O=C(COC(=O)c1cc(S(=O)(=O)N2CCCCC2)ccc1Cl)NCc1ccco1 | 5%
49 | C/C(=N\NC(=O)c1cccnc1)c1ccc(-n2ccnc2)cc1 | -7.3%
50 | CCN(CC)S(=O)(=O)c1ccc(Cl)c(NC(=O)c2ccncc2)c1 | 17.9%
51 | CCOc1cnc(-c2c(-c3ccccc3Cl)noc2C)o1 | 16.9%
52 | O=C(NCc1ccccc1)C1=C[C@@H](c2ccc(C(F)(F)F)cc2)C[C@@H](OCc2ccc(CO)cc2)O1 | -9.6%
53 | C/C(=N\NC(=O)Cc1ccc(F)cc1)c1ccc(F)cc1 | 10.7%
54 | COc1ccc(OCC(=O)NNC(=O)c2cccc(C)c2)cc1 | -16.1%
55 | O=C(c1snnc1-c1ccccc1)N1CCOCC1 | -16.4%
56 | CCOC(=O)C1=C(c2ccc(OC)cc2)C(=O)c2ccccc2C1=O | 59.6% (active)
57 | COc1ccc(Cl)cc1NC(=O)NC(C)C(C)(C)C (configuration not stated) | -0.1%
58 | Cc1ccc(CCC(=O)Nc2ncc(Cc3cc(Cl)ccc3Cl)s2)o1 | 94.1% (active)
59 | Cc1ccc(-c2noc(CCC(N)=O)n2)cc1 | 5.2%
60 | COc1ccc(F)cc1S(=O)(=O)Nc1ccc2c(c1)OCO2 | -19.9%
61 | O=C(O)c1ccc(N/N=C/c2cn(-c3ccccc3)nc2-c2cccs2)cc1 | -140%
62 | O=C(N/N=C/c1ccc2c(c1)OCO2)c1ccc(Cn2cc([N+](=O)[O-])cn2)o1 | -17.9%
